SNCA expr inh: inhibitors of alpha-synuclein (SNCA) gene expression | HEK-293 SNCA-luciferase knock-in, luminescence, 24 h | Potency, µM (highest dose often 57.2 µM), for the others: top-dose activity change, negative = inhibition, actives largely listed as inhibitors | 140,000 compounds, 0.17% hits | AID 1671194;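 further: potency means the concentration at half of the fitted maximal effect; plate controls were DMSO cells for no effect and cell-free wells for full effect; nearly all actives have a fitted effect of over 45% in size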
KDM5B inhibitor: blocks human KDM5B histone demethylase activity | Q9UGL1 | KDM5B demethylase, FDH-coupled NADH fluorescence (FDH is formaldehyde dehydrogenase) | Potency, µM (doses to about 57.7 µM), usual class: inhibitors | 220,000 compounds, 2.6% hits | AID 1347165; further: potency means the concentration at half of the fitted maximal effect; 0% is about no effect; nearly all actives have a fitted effect of over 70% in size
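Compound dilutions met 200 nM (final) KDM5BΔAP for 10 min at room temperature before substrate addition. The substrate mix held 12.5 µM H3K4me3 with cofactors 25 µM α-ketoglutarate and 50 µM Fe²⁺. NADH signal gain over 30 min defined activity.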
IP6K1 inhibitor: inhibitors of human IP6K1; Q92551; IP6K1 kinase, ADP-Glo luminescence, 2 h; active compounds read low; activity change, % (series mostly up to about 58 µM); 140,000 compounds, 0.81% hits; AID 1645851; in the data active means activity change below about -25%; further: on the % scale 0 is the no-effect control and ±100 the full control effect
Target sequence (Q92551 whole entry, looked up): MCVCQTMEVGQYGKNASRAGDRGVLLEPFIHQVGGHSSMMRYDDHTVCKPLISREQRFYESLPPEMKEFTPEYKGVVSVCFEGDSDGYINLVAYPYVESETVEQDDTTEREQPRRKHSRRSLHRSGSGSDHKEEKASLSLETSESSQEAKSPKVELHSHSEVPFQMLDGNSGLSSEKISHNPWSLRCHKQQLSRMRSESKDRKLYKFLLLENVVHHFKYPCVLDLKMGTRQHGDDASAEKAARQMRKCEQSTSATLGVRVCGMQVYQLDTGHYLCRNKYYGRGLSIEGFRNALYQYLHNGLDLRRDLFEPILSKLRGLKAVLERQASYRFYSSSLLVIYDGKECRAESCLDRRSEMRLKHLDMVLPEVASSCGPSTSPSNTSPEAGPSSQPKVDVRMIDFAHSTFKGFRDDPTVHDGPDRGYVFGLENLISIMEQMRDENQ
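ADP-Glo luminescence measures ADP made by human IP6K1 during a 2 h RT reaction with ATP/IP6 (mix at 1.3 mM/130 uM); top library doses 57.5 and 19.1 uM final.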
SNCA viab count: cell viability loss counter-screen; HEK-293-SNCA-luc viability, GF-AFC fluorescence, 24 h; Potency, µM (top dose mostly 57.1 µM), inactives show top-dose activity change, negative = cytotoxicity, usual class: cytotoxic; 150,000 compounds, 0.12% hits; AID 1671193;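 further: potency means the concentration at half of the fitted maximal effect; 0% = DMSO-treated cells and -100% = medium-only wells without cells; nearly all actives have a fitted effect of over 30% in size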
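Cytotoxicity counterscreen: after 24 h compound treatment of genome-edited SNCA-luciferase HEK-293 cells, live-cell protease substrate GF-AFC read by fluorescence after 30 min; activity scaled between DMSO (0%) and medium-only (-100%), curves Hill-fitted.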
* marks the source's active call; other numbers are inactive results; i = inactive; u = inconclusive; x = no result given; [ ] = dose if it differs, or a comment. In the library only some 2.8% were active in any assay of this set; here they are far more common. Unless noted, the call rests on the fitted dose curve; in most records, active means well fitted curve in the direction sought with a large enough effect; inconclusive means small, poorly fitted or top-dose-only effect, or another doubt; inactive means no such curve, though single readings can be large; an effect the other way counts as inactive or inconclusive.

SMILES	SNCA expr inh	KDM5B inhibitor	IP6K1 inhibitor	SNCA viab count
O=C(Cc1cccc(F)c1)NC1CCN(c2cc(-c3cccs3)[nH]n2)C1 (stereo unspecified)	12.4%	u	-3.2	-4.4%
c1cc(N2CCCCC2)ccc1-c1n[nH]c(C2CCOC2)n1 (stereo unspecified)	-39.6%	22.4µM*	1.9	-10.3%
O=C(NCc1nnc2ccc(-c3ccccc3)nn12)c1ccccc1F	27.4%	28.2µM*	15.5	-11.9%
CNC(=O)c1cccn2nccc12	-14.1%[87.6 µM]	31.6µM*	3.5	0.9%[87.6 µM]
O=C(CC1CC1)N1CCC(Oc2cnc3c(ccn3-c3cncnc3)c2)CC1	-10.9%[87.6 µM]	i	5.9	3.9%[87.6 µM]
CCOc1ccc(-c2[nH]ncc2CN)cc1	-21.3%	i	-10.3	10.1%
CN1CCc2c([nH]c3ccccc23)C12CCN(S(=O)(=O)c1cn(C)cn1)CC2	u	i	-2.9	8.0%[12.5 µM]
COc1cccc(C(=O)N2CCC(c3n[nH]c(=O)n3-c3ccc(C)cc3)CC2)c1OC	29.0%	i	-2.6	7.1%
CCOC(=O)c1ccccc1NC(=O)COc1ccccc1-c1nnc(-c2ccccc2)o1	u	i	25.3	u
O=C(CCCc1ccccc1)NCC(=O)N1CCN(c2ccccn2)CC1	3.7%	28.2µM*	21.7	1.5%
COc1cccc(-c2nc(-c3c(C)noc3C)cc3c2cc(C)n3C)c1OC	120.0%[87.6 µM]	35.5µM*	-4.0	3.6%[87.6 µM]
CN(C)c1ccc(CN2C[C@@H](CN3CCCCC3)[C@@H](CO)C2)cn1	14.9%	28.2µM*	0.0	-4.4%
Cn1cnc2c1c(=O)n(CC(=O)OCCOc1ccccc1)c(=O)n2C	x	i	x	x
Nc1ccc(C(O)c2ccccc2)cc1 (stereo unspecified)	x	i	x	x
O=C(N[C@H]1CCOC[C@H]1C1CCOCC1)c1cc(=O)[nH]c2ccc(F)cc12	5.0%	22.4µM*	2.7	2.5%
O=C1c2cc(N3CCOCC3)nc(-c3cccc(CO)c3)c2CN1c1ccccc1	26.7%[87.6 µM]	35.5µM*	11.6	-12.1%[87.6 µM]
Cn1nccc1-c1ccc2ncn(-c3ccc(F)cc3F)c(=O)c2n1	-16.0%[87.6 µM]	39.8µM*	-5.8	-17.4%[87.6 µM]
CCN(CC)Cc1nnc2cc(-c3nc(-c4ccccc4)no3)ccn12	86.0%	20µM*	-2.6	-6.0%
C#CCNC(=O)c1nc(-c2cccnc2)c2ccccn12	2.9%[87.6 µM]	i	0.0	-21.6%[87.6 µM]
O=C(Cc1ccccc1F)N1CCCN(c2cc(-c3ccc(Cl)cc3)[nH]n2)CC1	-10.8%	10µM*	-10.3	u
CN(C)C[C@@H]1CN(Cc2cccnc2)C[C@H]1NC(=O)c1cc2ccccc2[nH]1	-18.3%	28.2µM*	3.7	-9.9%
O=C(Cc1ccc(Cl)cc1)N1CCN(C(=O)c2nnn3c2COC(c2ccccc2)C3)CC1 (stereo unspecified)	-15.2%	i	0.0	-6.5%
COc1cccc(N2CCN(C(=O)CN3CC4CC(C3)[C@H]3CCCC(=O)N3C4)CC2)c1 (stereo partly specified)	u	i	16.2	1.1%
N#Cc1ccc(C(=O)NCc2nnc3ccc(-c4ccc(F)cc4)nn23)cc1	12.4%	28.2µM*	44.9	u
CCc1noc(-c2ccn3c(CNC(=O)Cc4ccccc4OC)nnc3c2)n1	-7.8%	u	1.3	2.2%
CCc1[nH]ncc1C(=O)N[C@H]1CC[C@H](Nc2nccc(-c3ccccn3)n2)C1	-9.4%	12.6µM*	-5.2	-10.9%
COc1ccc(CNC(=O)c2cc(-c3ccc(F)cc3)cc3ncn(C)c23)cc1OC	76.9%[87.6 µM]	i	-10.2	6.8%[87.6 µM]
C[C@H]1[C@@H]2[C@@H](O)C([C@H](C)C(=O)NCc3cccnc3)CC[C@@]2(C)CC[C@@H]1NC(=O)c1ccccc1 (stereo partly specified)	7.2%	i	1.6	-7.8%
CN(C)C[C@@H]1CN(c2ncccn2)C[C@H]1NC(=O)CCn1cccn1	2.6%	28.2µM*	6.0	0.8%
